Reference: PubChem BioAssay AID1159580 (chemical genetic matrix, 2015)
Out of some 5,500 compounds screened, about 2,000 (36%) were called active. About 18% were inconclusive and are not listed. Cut-off read from the data, not from the text of the source: active = normalized growth mostly below about 0.91 (no sharp cut-off); inconclusive = no clear call, values can overlap the other calls; inactive = mostly above about 0.92. Some of the results follow.

Assay: chemical genetic growth profiling, strain panel (AID 1159580);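 note: tested at 20 µM; growth read once vehicle control cultures reached saturation at 30 °C; 1 = growth at the plate median or of vehicle wells; lower values mean less growth of the strain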
Conditions: growth OD

Measured: normalized growth

Nc1ccn(C2O[C@H](CO)[C@@H](O)[C@H]2O)c(=O)n1 (some centres undefined)
inactive: S. cerevisiae deletion strains, locus YJR075W, strain HOC1, active compounds read low 1.02 | S. cerevisiae deletion strains, locus YKL009W, strain mrt4, active compounds read low 1.04 | S. cerevisiae deletion strains, locus YKL068W, active compounds read low 1 | S. cerevisiae deletion strains, locus YKL085W, strain MDH1 (second series), active compounds read low 1 | S. cerevisiae deletion strains, locus YKL085W, strain MDH1, active compounds read low 1 | S. cerevisiae deletion strains, locus YKL160W, strain elf1, active compounds read low 0.994 | S. cerevisiae deletion strains, locus YKL190W, strain CNB1, active compounds read low 0.989 | S. cerevisiae deletion strains, locus YKR001C, strain vps1, active compounds read low 1.03 | S. cerevisiae deletion strains, locus YKR026C, strain gcn3, active compounds read low 1 | S. cerevisiae deletion strains, locus YKR091W, strain srl3, active compounds read low 0.986 | S. cerevisiae deletion strains, locus YLL001W, strain dnm1, active compounds read low 0.989 | S. cerevisiae deletion strains, locus YLL026W, active compounds read low 0.994 | S. cerevisiae deletion strains, locus YLL041C, strain sdh2, active compounds read low 0.987 | S. cerevisiae deletion strains, locus YLR027C, strain aat2, active compounds read low 0.984 | S. cerevisiae deletion strains, locus YLR039C, strain RIC1, active compounds read low 1.01 | S. cerevisiae deletion strains, locus YLR058C, strain SHM2, active compounds read low 0.998 | S. cerevisiae deletion strains, locus YLR102C, strain apc9, active compounds read low 1.01 | S. cerevisiae deletion strains, locus YLR113W, strain HOG1, active compounds read low 1.01 | S. cerevisiae deletion strains, locus YLR221C, strain rsa3, active compounds read low 1 | S. cerevisiae deletion strains, locus YLR258W, strain gsy2, active compounds read low 1 | S. cerevisiae deletion strains, locus YLR262C, strain YPT6 (second series), active compounds read low 0.992 | S. cerevisiae deletion strains, locus YLR262C, strain YPT6, active compounds read low 1.05 | S. cerevisiae deletion strains, locus YLR268W, strain sec22, active compounds read low 1.05 | S. cerevisiae deletion strains, locus YLR320W, strain mms22, active compounds read low 0.995 | S. cerevisiae deletion strains, locus YLR330W, strain CHS5, active compounds read low 0.986 | S. cerevisiae deletion strains, locus YLR342W, strain FKS1 (second series), active compounds read low 1.02 | S. cerevisiae deletion strains, locus YLR342W, strain FKS1, active compounds read low 0.995 | S. cerevisiae deletion strains, locus YLR357W, strain rsc2, active compounds read low 0.964 | S. cerevisiae deletion strains, locus YLR370C, strain arc18, active compounds read low 0.998 | S. cerevisiae deletion strains, locus YLR371W, strain rom2, active compounds read low 1.01 | S. cerevisiae deletion strains, locus YLR384C, strain iki3, active compounds read low 1 | S. cerevisiae deletion strains, locus YLR418C, strain cdc73, active compounds read low 1.01 | S. cerevisiae deletion strains, locus YML016C, strain PPZ1, active compounds read low 1 | S. cerevisiae deletion strains, locus YML032C, strain rad52, active compounds read low 0.993 | S. cerevisiae deletion strains, locus YML120C, strain ndi1, active compounds read low 0.979 | S. cerevisiae deletion strains, locus YML124C, strain tub3, active compounds read low 1.01 | S. cerevisiae deletion strains, locus YMR058W, strain fet3, active compounds read low 0.983 | S. cerevisiae deletion strains, locus YMR078C, strain ctf18, active compounds read low 1.02 | S. cerevisiae deletion strains, locus YMR125W, strain sto1, active compounds read low 0.973 | S. cerevisiae deletion strains, locus YMR129W, active compounds read low 0.991 | S. cerevisiae deletion strains, locus YMR205C, strain PFK2, active compounds read low 0.998 | S. cerevisiae deletion strains, locus YMR223W, strain ubp8, active compounds read low 1.02 | S. cerevisiae deletion strains, locus YMR231W, strain pep5, active compounds read low 0.979 | S. cerevisiae deletion strains, locus YMR307W, strain GAS1, active compounds read low 1.05 | S. cerevisiae deletion strains, locus YNL067W, strain RPL9B, active compounds read low 1.03 | S. cerevisiae deletion strains, locus YNL071W, strain lat1, active compounds read low 0.983 | S. cerevisiae deletion strains, locus YNL128W, strain TEP1, active compounds read low 1.01 | S. cerevisiae deletion strains, locus YNL153C, strain GIM3, active compounds read low 1.03 | S. cerevisiae deletion strains, locus YNL183C, strain NPR1, active compounds read low 0.933 | S. cerevisiae deletion strains, locus YNL209W, strain ssb2, active compounds read low 0.992 | S. cerevisiae deletion strains, locus YNL233W, strain BNI4, active compounds read low 1.05 | S. cerevisiae deletion strains, locus YNL248C, strain rpa49, active compounds read low 0.984 | S. cerevisiae deletion strains, locus YNL250W, strain rad50, active compounds read low 1 | S. cerevisiae deletion strains, locus YNL271C, strain bni1, active compounds read low 1.01 | S. cerevisiae deletion strains, locus YNL298W, strain CLA4, active compounds read low 1 | S. cerevisiae deletion strains, locus YNL307C, strain MCK1, active compounds read low 1.02 | S. cerevisiae deletion strains, locus YNL322C, strain KRE1 (second series), active compounds read low 1.01 | S. cerevisiae deletion strains, locus YNR049C, strain mso1, active compounds read low 0.985 | S. cerevisiae deletion strains, locus YNR052C, strain pop2, active compounds read low 1.01 | S. cerevisiae deletion strains, locus YOL006C, strain TOP1, active compounds read low 1.09 | S. cerevisiae deletion strains, locus YOL012C, strain htz1 0.74 | S. cerevisiae deletion strains, locus YOL147C, strain pex11, active compounds read low 1 | S. cerevisiae deletion strains, locus YOR001W, strain rrp6, active compounds read low 0.98 | S. cerevisiae deletion strains, locus YOR061W, strain CKA2, active compounds read low 1.01 | S. cerevisiae deletion strains, locus YOR069W, strain VPS5, active compounds read low 1.01 | S. cerevisiae deletion strains, locus YOR070C, strain gyp1, active compounds read low 1 | S. cerevisiae deletion strains, locus YOR080W, strain dia2, active compounds read low 1 | S. cerevisiae deletion strains, locus YOR083W, strain WHI5, active compounds read low 0.992 | S. cerevisiae deletion strains, locus YOR106W, strain vam3, active compounds read low 1.02 | S. cerevisiae deletion strains, locus YOR136W, strain idh2, active compounds read low 1.01 | S. cerevisiae deletion strains, locus YOR144C, strain elg1, active compounds read low 1.01 | S. cerevisiae deletion strains, locus YOR184W, strain ser1, active compounds read low 1.02 | S. cerevisiae deletion strains, locus YOR231W, strain MKK1, active compounds read low 0.997 | S. cerevisiae deletion strains, locus YOR265W, strain rbl2, active compounds read low 0.988 | S. cerevisiae deletion strains, locus YOR270C, strain vph1, active compounds read low 0.956 | S. cerevisiae deletion strains, locus YOR290C, strain snf2, active compounds read low 0.989 | S. cerevisiae deletion strains, locus YOR316C, strain cot1, active compounds read low 1.01 | S. cerevisiae deletion strains, locus YPL051W, strain arl3, active compounds read low 1 | S. cerevisiae deletion strains, locus YPL055C, strain LGE1, active compounds read low 1.01 | S. cerevisiae deletion strains, locus YPL078C, strain atp4, active compounds read low 0.993 | S. cerevisiae deletion strains, locus YPL106C, strain sse1, active compounds read low 0.992 | S. cerevisiae deletion strains, locus YPL240C, strain hsp82, active compounds read low 1 | S. cerevisiae deletion strains, locus YPL256C, strain CLN2, active compounds read low 1 | S. cerevisiae deletion strains, locus YPR119W, strain clb2, active compounds read low 0.996 | S. cerevisiae deletion strains, locus YPR141C, strain kar3, active compounds read low 1.01 | S. cerevisiae deletion strains, locus YPR163C, strain tif3, active compounds read low 1.01 | S. cerevisiae deletion strains, locus YPR167C, strain met16, active compounds read low 1.01 | S. cerevisiae deletion strains, strain wtn01, active compounds read low 1.05 | S. cerevisiae strains, strain wild type, active compounds read low 0.98
